HGIII-sPLA2 inh: Inhibits HGIII-sPLA2 liposome hydrolysis, primary screen | Q9NZ20 | QFRET BODIPY PC-A2 liposome hydrolysis, fluorescence | inhibition, % at 12.2 µM | 370,000 tested, 0.56% active | AID 743126;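 active means inhibition above mean plus 3 SD of compounds lying within the high and low control bounds, cut at about 19% in these data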
Target sequence (Q9NZ20 whole entry, looked up): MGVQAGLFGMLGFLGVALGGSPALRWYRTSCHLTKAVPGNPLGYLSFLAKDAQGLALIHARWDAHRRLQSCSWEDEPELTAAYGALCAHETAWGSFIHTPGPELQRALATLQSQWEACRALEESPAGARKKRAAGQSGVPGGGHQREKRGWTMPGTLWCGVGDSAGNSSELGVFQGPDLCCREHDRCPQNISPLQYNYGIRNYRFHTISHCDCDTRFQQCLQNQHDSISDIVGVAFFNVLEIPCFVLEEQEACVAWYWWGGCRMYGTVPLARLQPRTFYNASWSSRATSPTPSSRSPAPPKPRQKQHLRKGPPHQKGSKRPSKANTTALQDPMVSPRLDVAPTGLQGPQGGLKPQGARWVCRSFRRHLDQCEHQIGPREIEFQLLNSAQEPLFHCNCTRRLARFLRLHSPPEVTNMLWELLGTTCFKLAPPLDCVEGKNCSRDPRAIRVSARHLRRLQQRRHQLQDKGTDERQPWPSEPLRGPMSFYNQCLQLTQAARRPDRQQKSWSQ
PLCg1 inh: inhibitors of human phospholipase C gamma1. inhibition, % at 12.2 µM. 370,000 tested, 0.84% active. purified PLC-gamma1, fluorogenic substrate, fluorescence. P19174; in the data active means inhibition above about 9.5%
DAGLB inh: diacylglycerol lipase beta (human) inhibition; HEK293T DAGLB membrane lysate, EnzChek fluorogenic substrate; 340,000 tested, 0.059% active; Q8NCG7; inhibition, % at 5.17 µM; in the data active means inhibition above about 34%
PLC-beta3 inh: inhibitors of human phospholipase C beta3; AID 720704; Purified PLC-beta3, fluorogenic substrate, fluorescence; 370,000 tested, 0.18% active; Q01970; inhibition, % at 12.2 µM; in the data active means inhibition above about 11%
hGIII sPLA2 conf: human GIII-sPLA2 inhibition, confirmation; shares compounds with HGIII-sPLA2 inh; recombinant hGIII-sPLA2, BODIPY PC-A2 QFRET fluorescence; inhibition, % at 12.2 µM; 2,000 tested, 34% active; AID 743280;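 active means mean inhibition across triplicates above the hit cutoff set in the earlier primary screen, cut at about 19% in these data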
535nm interf: 535nm fluorescence interference, HGIII-sPLA2 counter-screen; shares compounds with HGIII-sPLA2 inh; inhibition, % at 12.2 µM; BODIPY FL product fluorescence interference, QFRET; 2,000 tested, 8.5% active; AID 743282;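 active means average inhibition above the solvent-only control mean plus 3 SD, cut at about 6% in these data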
BODIPY interf DR: counter-screen for HGIII-sPLA2 inhibitors: 535nm fluorescence interference, dose response; shares compounds with HGIII-sPLA2 inh; BODIPY FL product fluorescence interference, cell-free; IC50, µM; 240 tested, under 10 active; AID 743455;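 active means IC50 at or below 10 µM; inactive means IC50 above 10 µM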
Hits are given with their value; n = inactive; x = no result shown; ! = not active in a repeat. Most compounds without a hit are left out; they make up all but 1.5% or so of the library.

SMILES	HGIII-sPLA2 inh	PLCg1 inh	DAGLB inh	PLC-beta3 inh	hGIII sPLA2 conf	535nm interf	others
CSCc1cc(N(C)C)nc(SCc2ccc(Cl)c(Cl)c2)n1	21	n	n	n	n	n
CCCCN(CC)S(=O)(=O)c1ccc(C(=O)N=c2sc3cc(NC(C)=O)ccc3n2C)cc1	20	n	n	n	n	n
O=C(COc1ccccc1O)NCCN1CCOCC1	19.7	n	n	n	n	n
COc1cc(CNc2ccc3[nH]c(=O)[nH]c3c2)ccc1OCc1ccccc1F	24	n	n	n	24	n
COC(=O)[C@@]12CCCCC3=C1N(CCC3)C(=O)[C@H]2CC(=O)NCc1cccs1	n	n	x	n	x	x
CCOC(=O)Cn1c(=O)c2c(nc(N3CCCCC3)n2C)n(C)c1=O	20	n	n	n	n	n
CCCCN(C)C(=O)CN1C(=O)C2CCCCN2C(=O)c2ccccc21 (stereo not drawn)	n	n	x	n	x	x
COc1ccc(-n2c(C)cc(C)c(C(C)=O)c2=S)cc1	20	n	n	n	n	n
O=C(OC12CCCN(C1)/C(=C/c1ccccc1)C2)c1ccc(Cl)cc1 (stereo not drawn)	n	n	x	n	x	x
CCn1c(-c2cccn(Cc3ccc(Cl)cc3Cl)c2=O)n[nH]c1=S	21.2	n	n	n	32.7	n	BODIPY interf DR=n
COCC(=O)N(c1ccc(C(C)C)cc1)C1C=CS(=O)(=O)C1 (stereo not drawn)	19.3	n	n	n	n	n
Cc1cccc(NNC(=O)C(=O)NNc2cccc(C)c2)c1	n	n	x	n	x	x
CC(C)NC(=O)CSc1nc2ccccc2n1CC(=O)N1CCc2ccccc21	x	x	n	x	x	x
O=[N+]([O-])c1ccccc1CNC(Cc1ccccc1)c1ccccc1 (stereo not drawn)	24	n	n	n	n	n
CC(C)(CO)CNc1ccn2nccc2n1	22	n	x	n	n	n
Cc1ccnc(NC(=S)N2CCC(Nc3cccc(C(F)(F)F)c3)CC2)c1	n	n	x	n	x	x
Cc1ccc2c(c1)N(CC(=O)NC1CCCC1)C(=O)C(C)O2 (stereo not drawn)	n	n	n	n	x	x
COCc1cn(-c2cccc(-c3noc4c3C(=O)N(CC(=O)N3CCOCC3)CC4)c2)nn1	n	n	x	n	x	x
CCOc1ccc(NC(=O)c2ccc3c(c2)S(=O)(=O)N=C2CCCCCN23)cc1	19	n	n	n	n	n
C=CCS/C(N)=N\N=C\c1c(O)ccc2ccccc12	20.3	n	n	n	28.8	n	BODIPY interf DR=n
CSCCCNC(=O)Cn1nc(Cc2ccncc2)c2ccccc2c1=O	n	n	x	n	x	x
Cc1cccc(/C=N/NC(=O)c2ccc3c(c2)OCCO3)c1O	30.5	n	n	n	19.4	n
Cc1ccccc1OCC(=O)NNC(=S)NC(=O)c1ccccc1[N+](=O)[O-]	23	n	n	n	28	n	BODIPY interf DR=n
CCN(CC)c1ccc(C(=O)NNC(=O)CCl)cc1	n	n	n	n	x	x
CCN1C(c2ccccc2)=C(c2ccccc2)S/C1=C\C=C1/SC(=S)N(C)C1=O	n	n	n	n	x	x
SMILES	HGIII-sPLA2 inh	PLCg1 inh	DAGLB inh	PLC-beta3 inh	hGIII sPLA2 conf	535nm interf	others
Cc1ccc(C=C2C(=O)c3ccccc3C2=O)o1	n	n	n	n	x	x
Cc1cc(C)nc(SCc2cn3cc(Cl)ccc3n2)n1	20.7	n	n	n	n	n
Cn1c(=O)c2c(nc(-n3ccnc3)n2C)n(C)c1=O	n	n	n	n	x	x
CCCOc1ccccc1C1NC(=O)NC(C)=C1C(=O)OCCOC (stereo not drawn)	21	n	n	n	n	n
Oc1ccc(Nc2nc(-c3cccs3)cs2)cc1	23	n	n	n	23	9.7
Cn1c(CSCc2ccccc2Cl)n[nH]c1=S	n	n	n	n	x	x
O=C1CC(=O)Nc2ccccc2N1	n	n	n	n	x	x
C/C(=N\NC(=O)c1nnn(-c2nonc2N)c1-c1ccccc1)c1ccccc1O	26.4	n	n	n	30.4	n	BODIPY interf DR=n
O=C(NCc1ccccc1)[C@@H]1CCCN1C(=O)[C@H]1CCCN1C(=O)c1ccc(Cl)cc1	21	n	x	n	n	n
Clc1ccc(C[n+]2cc(-c3ccccc3)n3c2CCCCC3)c(Cl)c1	n	n	n	n	x	x
Cc1nn(C)cc1-c1n[nH]c(=S)n1-c1ccc(Cl)cc1	n	n	n	n	x	x
CCOC(=O)[C@]12CCCCC/C=C\1N(CCc1ccc(Cl)cc1)C(=O)[C@H]2CC(=O)NCc1ccc(C)o1	n	n	x	n	x	x
CN(C)c1cccc(C(=O)NNC(=S)NC2CC3CCC2C3)c1 (stereo not drawn)	19.6	n	n	n	24.9	n
O=C(N[C@@H](Cc1cccnc1)C(=O)N1CCC[C@H]1C(=O)NCCc1ccccc1Cl)C1CCCC1	n	n	x	n	x	x
C=CCN=C1NC(c2ccccc2C(F)(F)F)C(C(=O)OC)=C(C)N1Cc1ccccc1C(F)(F)F (stereo not drawn)	n	n	x	n	x	x
N=C(N)SCc1ccc(Cl)c2ccccc12	44.8	n	n	n	32.2	n	BODIPY interf DR=n
O=C1/C(=C/c2ccccn2)SC(=S)N1Nc1ncc(C(F)(F)F)cc1Cl	20.6	n	n	n	31.5	n	BODIPY interf DR=n
CC(C)(C)c1cc(-c2n[nH]c(=S)n2-c2ccc(Cl)cc2)n[nH]1	20.8	n	n	n	27.0	n
CC(C)Sc1cc(N2CCCC2)nc(-c2ccccc2Cl)n1	22.4	n	n	n	n	n
Cc1ccc(Cn2nnc3c2-c2cc(F)ccc2S(=O)(=O)N(C(C)(C)C)C3)cc1	n	n	x	n	x	x
CNC(=O)COC(=O)c1ccccc1C(=O)c1ccc(Cl)c([N+](=O)[O-])c1	n	n	n	n	x	x
CC(C)c1ccc2c(c1)CC[C@H]1[C@](C)(CN)CCC[C@]21C	21!	n	n	n	21	n
COC(=O)c1ccc(CSc2nnc(N)s2)cc1	n	n	n	n	x	x
COC(=O)[C@]12C[C@H](CC(=O)NCc3cccc(C(F)(F)F)c3)C(=O)N(Cc3ccc(Cl)cc3Cl)C1=C[C@H](C(C)(C)C)O[C@@H]2C	n	n	x	n	x	x
COC(=O)[C@]12C[C@H](CC(=O)NCCc3ccccc3OC)C(=O)N(Cc3cccc4ccccc34)C1=C[C@H](COCc1ccccc1)O[C@@H]2C	n	n	x	n	x	x
SMILES	HGIII-sPLA2 inh	PLCg1 inh	DAGLB inh	PLC-beta3 inh	hGIII sPLA2 conf	535nm interf	others
COc1cccc(N=Nc2ccc(O)c3ncccc23)c1	25	n	n	n	51	14
CC(C)C[C@H](NC1(C(=O)NCCc2c[nH]c3ccccc23)CCN(C)CC1)C(=O)NCCCc1ccccc1	n	n	x	n	x	x
N#CCC(=O)Nc1ccc(C(=O)OCC(=O)C23CC4CC(CC(C4)C2)C3)cc1	n	n	n	n	x	x
COc1ccc(/C=C2\SC(=S)N(CCCC(=O)NNC(=O)c3ccccc3O)C2=O)cc1	n	n	n	n	x	x
CCCOc1ccc(C(=O)NNC(=S)NC(=O)c2ccccc2[N+](=O)[O-])cc1	21	n	n	n	31	n
C/C(=N\NC(=S)NC(C)C)c1ccc(Cl)c([N+](=O)[O-])c1	20	n	n	n	19	n
CCc1ccc(S(=O)(=O)NCc2csc(C)n2)s1	22	n	n	n	n	n
COc1ccc(C)cc1NC(=O)CCCN1C(=S)NC(C)(C)CC1C (stereo not drawn)	23.6	n	n	n	n	n

Screening results (PubChem)
